This is a sample that favours compounds with a hit; in the whole collection about 3.9% have one here.
SARS 3CLpro inh: SARS-CoV 3CLpro protease inhibition; 290,000 tested, 0.14% active; inhibition, % at 6 µM; recombinant SARS-CoV 3CLpro, quenched FRET peptide cleavage; in the data active = inhibition above about 12%
BoNT-F LC inh: blocks Botulinum neurotoxin F light chain protease | Multiplex microsphere protease cleavage assay, flow cytometry | 360,000 tested, 0.22% active | inhibition, % at 10 µM; in the data active = inhibition above about 35%, passing the limit was not always enough; inconclusive = no clear call, values can overlap the other calls; note: plate controls were buffer without enzyme for full effect and enzyme alone for no effect
CCHFV vOTU inh: blocks the CCHF virus ovarian tumor domain protease. CCHFV vOTU protease, Pep-AMC fluorescence. inhibition, % at 11.5 µM. 370,000 tested, 0.55% active. AID 651958; in the data active = inhibition above about 30%; note: 0% = vehicle wells with enzyme and 100% = no enzyme wells
Anthrax LF prot: anthrax lethal factor protease inhibition; P15917; inhibition, % at 10 µM; multiplex microsphere protease cleavage assay, LF; AID 588501; 360,000 tested, 0.12% active; note: plate controls were buffer without enzyme for full effect and enzyme alone for no effect
Target sequence (P15917 whole entry, looked up): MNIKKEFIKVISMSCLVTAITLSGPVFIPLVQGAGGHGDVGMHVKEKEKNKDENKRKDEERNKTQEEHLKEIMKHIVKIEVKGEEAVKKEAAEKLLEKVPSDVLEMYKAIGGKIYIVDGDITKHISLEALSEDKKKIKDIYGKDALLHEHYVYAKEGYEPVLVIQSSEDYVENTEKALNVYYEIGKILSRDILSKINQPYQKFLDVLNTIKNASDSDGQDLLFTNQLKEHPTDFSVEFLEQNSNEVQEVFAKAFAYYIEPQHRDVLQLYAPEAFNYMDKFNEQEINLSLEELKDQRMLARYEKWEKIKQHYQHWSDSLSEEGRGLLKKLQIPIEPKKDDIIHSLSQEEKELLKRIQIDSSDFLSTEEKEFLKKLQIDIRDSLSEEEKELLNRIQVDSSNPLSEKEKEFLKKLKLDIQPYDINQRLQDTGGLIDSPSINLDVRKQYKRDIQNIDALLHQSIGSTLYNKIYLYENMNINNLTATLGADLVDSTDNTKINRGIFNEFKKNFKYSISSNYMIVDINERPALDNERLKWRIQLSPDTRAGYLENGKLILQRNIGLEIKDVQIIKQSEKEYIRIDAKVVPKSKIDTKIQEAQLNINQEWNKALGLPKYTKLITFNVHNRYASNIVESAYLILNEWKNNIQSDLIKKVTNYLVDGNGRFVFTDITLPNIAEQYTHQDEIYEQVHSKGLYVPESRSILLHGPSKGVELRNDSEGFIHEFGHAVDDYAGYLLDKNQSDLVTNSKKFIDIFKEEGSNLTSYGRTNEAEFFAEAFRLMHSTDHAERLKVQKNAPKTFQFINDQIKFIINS
BoNT A protease: BoNT A light chain protease inhibition; multiplex microsphere protease substrate cleavage, flow cytometry; inhibition, % at 10 µM; 360,000 tested, 0.17% active; AID 588499; note: plate controls were buffer without enzyme for full effect and enzyme alone for no effect
Bead autofluor: counter-screen for toxin protease inhibitors: compound fluorescence; compound autofluorescence counterscreen, microsphere flow cytometry; stronger effect = higher value; fluorescence intensity (no concentration beside the values); 360,000 tested, 3.1% active; AID 624483; in the data active = fluorescence intensity above about 16000; inconclusive = no clear call, values can overlap the other calls
* marks the source's active call; other numbers are inactive results; ? = inconclusive; · = no result given. Cut-off read from the data, not from the text of the source, unless noted: active = inhibition above about 30%; inconclusive = no clear call, values can overlap the other calls; inactive = below that.

SMILES | SARS 3CLpro inh | BoNT-F LC inh | CCHFV vOTU inh | Anthrax LF prot | BoNT A protease | Bead autofluor
Nn1c(SCC(=O)Nc2cccc(F)c2)nnc1C1CCCCC1 | -4 | 4 | -8 | -3 | 1 | 22029*
Cc1ccc(C(=O)OCC(=O)Nc2ncc(C(F)(F)F)cc2Cl)cc1NC(=O)c1ccco1 | -2 | -4 | 3 | 1 | -4 | 20917*
CCOC(=O)CC[C@@H]1CC[C@]2(CCCN(S(=O)(=O)C3CCCCC3)C2)O1 | · | · | 4 | · | · | ·
O=C(C(Cl)Cl)N1c2ccccc2OCC1c1ccccc1 (centres undefined) | -4 | -3 | 4 | -1 | ? | 22852*
O=C(CN1C(=O)CSc2ccccc21)Nc1ccccc1C(=O)N1CCOCC1 | 4 | 2 | 5 | -1 | 3 | 22009*
NC(=O)c1ccccc1N | · | 4 | -29 | 4 | 0 | 3998
CCOC(=O)C1CCN(Cc2ccc(C(=O)OC)cc2)CC1 | 2 | -3 | · | -2 | -1 | 23791*
Nc1cc(=O)[nH]c(SCC(=O)N2CCc3ccccc3C2)n1 | -1 | 1 | 1 | 0 | 0 | 20269*
CN1CCCCC(NC(=O)c2ccc(Cl)cc2Cl)C1=O (centres undefined) | · | · | -9 | · | · | ·
O=C(CN1C(=O)CCSc2ccccc21)Nc1cccc(Cl)c1F | · | · | -5 | · | · | ·
C=CCn1c(N)c(C(=O)N2CCOCC2)sc1=S | -2 | 5 | 9 | -2 | ? | 19777*
Cc1ccc(C)c(Cn2cnc3c(nnn3-c3ccc(F)cc3)c2=O)c1 | 0 | 0 | -2 | 1 | -1 | 16844*
CC(C)C(=O)N1CC[C@H]2[C@H](CCCN2Cc2ccccc2)C1 | · | · | 4 | · | · | ·
C=CCNc1cc(C(F)(F)F)nc(-c2ccccn2)n1 | 0 | 1 | -4 | -1 | 1 | 19805*
O=C(NC1CCCC1)c1ccc(CS(=O)(=O)c2cccc(C(F)(F)F)c2)o1 | -2 | -4 | 19 | -1 | -1 | 22398*
COc1ccc(C2=NOC(C(=O)NCc3ccccc3)C2)cc1 (centres undefined) | -4 | -2 | · | 3 | 1 | 7990
Cc1cc(S(=O)(=O)Nc2ccc3ccccc3c2)c(C)s1 | 4 | 2 | -6 | -4 | 5 | 19290*
CC1(C)SC(=S)N(Cc2ccc3c(c2)OCO3)C1N(O)C(=O)NC1CCCCC1 (centres undefined) | 2 | -32 | 16 | -11 | -3 | ?
COc1cc(NC(=O)c2ccco2)c(C(=O)O)cc1OC | -2 | -2 | -4 | -3 | -2 | 23681*
CCN(CC)CCCNC(=O)c1cn(C(C)c2ccccc2)nn1 (centres undefined) | · | · | -11 | · | · | ·
COc1ccc2c(C(c3ccccc3O)C3CCCN3S(=O)(=O)c3ccc(C)cc3)cn(C)c2c1 (centres undefined) | · | · | 15 | · | · | ·
Cc1[nH]c2ccccc2c1CC(=O)Nc1ccc(Nc2cccnc2)c(-c2cc(C(F)(F)F)cc(C(F)(F)F)c2)c1 | · | · | 19 | · | · | ·
CCOc1cc(C=NN2CCN(Cc3ccc(C)cc3)CC2)ccc1O | · | · | 6 | · | · | ·
Cc1nc2ncnn2c(N2CCN(C(c3ccccc3)c3ccccc3)CC2)c1C | 0 | 0 | 5 | -1 | 2 | 18747*
O=C(CCl)N1c2ccccc2Oc2ccc3ccccc3c21 | · | 11 | -5 | 35* | 31* | 3811
SMILES | SARS 3CLpro inh | BoNT-F LC inh | CCHFV vOTU inh | Anthrax LF prot | BoNT A protease | Bead autofluor
O=C(NC1CCCCC1)C1c2ccccc2OCC(=O)N1CCCN1CCOCC1 (centres undefined) | · | -2 | -3 | 2 | 0 | 5204
Cc1ccc(C(=O)Nc2ncc(Cc3ccccc3)s2)o1 | -7 | -3 | 13 | -1 | -1 | 24322*
Cc1ccc(-n2c(COc3ccccc3)nnc2SCC(=O)Nc2ccc3c(c2)OCO3)cc1 | · | · | 10 | · | · | ·
Cc1ccc2c(c1)C1CS(=O)(=O)N(CCc3ccccc3)CN1C2 (centres undefined) | · | · | 1 | · | · | ·
O=[N+]([O-])c1ccc(COc2cccc(CNc3ccc(F)cc3)c2)cc1 | 4 | -18 | -8 | -3 | -2 | 2404
COc1ccc(CNC(=S)OC2CCC23CCC(c2ccccc2)CC3)cc1 (centres undefined) | · | · | 5 | · | · | ·
COc1ccc(-n2c(=O)c3c4c(sc3n3c(C)nnc23)CC(C)CC4)cc1 (centres undefined) | 1 | · | · | · | · | ·
CCOC(=O)N1CCN(C(=O)C[C@H]2C[C@@]3(C(=O)OC)C(=C[C@H](C4CCCC4)O[C@@H]3C)N(Cc3ccc(Cl)cc3Cl)C2=O)CC1 | · | · | 10 | · | · | ·
Cc1cc(C)cc(NC(=O)N2CCC(c3nc4ccccc4o3)CC2)c1 | -1 | -3 | -13 | -1 | -2 | 20562*
COc1ccc(CNc2nc3ccccc3n2CCN2CCCCC2)cc1 | 4 | 0 | -3 | -2 | 0 | 2732
C/C(=N\Nc1nnc(C)c(=O)[nH]1)C(=O)O | 4 | -1 | -2 | -6 | 0 | 23478*
CCCCCCOC(=O)C(C#N)c1nc2ccccc2nc1N1CCOCC1 (centres undefined) | -2 | 1 | 2 | -5 | 2 | 19713*
CC(=O)Nc1cccc(C(=O)N/N=C/c2cccc(C)n2)c1 | -2 | 46* | -12 | -3 | 2 | 3846
Cc1ccc2c(c1)C(CS(=O)(=O)NC1CCCC1)NC2 (centres undefined) | · | · | 8 | · | · | ·
CCOC(=O)C1CCN(C(=O)c2ccc3c(c2)NC(=O)/C(=C/c2ccccc2)S3)CC1 | 6 | 5 | 16 | -1 | 2 | 3670
CCNC(=O)N1CCN(c2ccc(N3CCN(C(=O)NCC)[C@@H](C)C3)c(C)c2)[C@@H](C)C1 | · | · | 2 | · | · | ·
CCOc1cc(C2c3c(n[nH]c3C)C(=O)N2c2ccc(C)cc2)ccc1O (centres undefined) | 4 | 2 | 12 | -1 | 1 | 23172*
O=C(CN1CCN(Cc2ccccc2)C1=O)NCCCN1CCOCC1 | 3 | -1 | -6 | -2 | 0 | 5999
COc1ccc(S(=O)(=O)NCCC(C)C)cc1C | 4 | 0 | 3 | -1 | 1 | 23019*
CN(CC(=O)Nc1cccnc1)S(=O)(=O)c1cc(Cl)ccc1Cl | -1 | -7 | · | -3 | ? | 25881*
CCCCC(=O)Nc1c(O)c2ccccc2[nH]c1=O | 3 | -1 | -6 | 0 | -2 | 21304*
Cc1ccc(OC(=O)CCC(=O)OCCCC(F)(F)C(F)(F)F)cc1 | 0 | -4 | 12 | -1 | -2 | 24380*
Cc1oc2c(cc(NS(=O)(=O)c3ccc(C(C)C)cc3)c3ccccc32)c1C(=O)O | -1 | -2 | 27 | -2 | 0 | 5582
COc1cc(C(=O)Nc2cccc3ncccc23)cc(OC)c1OC | 3 | 8 | -12 | -2 | 1 | 4241
O=C(Nc1ccc(-c2nc3ccccc3o2)cc1)c1cc(-n2cnnc2)ccc1Cl | 1 | -2 | -2 | -1 | 0 | 23846*
O=C(COCc1ccccc1)N1CCC(Oc2cccnc2)CC1 | · | · | 1 | · | · | ·
COc1cc(-c2noc(-c3cccs3)n2)cc(OC)c1OC | 0 | -1 | 0 | 0 | ? | 20254*
